Unmarked numbers belong to inactive results.

The test system of the assay is Caenorhabditis elegans L1 (N2). Nature of the assay: survival and reproduction score of C. elegans L1 (0: 0-10 living worms, 1: 11-20, 2: 21-50, 3: >50, 4: overgrown) (score 0-4); higher = more worms, less nematicidal, active = 1 or less; extreme values may be limits of the assay. The note with it: 60 µM; 6 days; temperature: 20 °C. The method, boiled down: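 In liquid NGM with E. coli HB101, approximately 20 synchronized C. elegans N2 L1s per 96-well well were exposed to compound at 60 µM final (0.6% v/v DMSO) for 6 days at 20 °C with shaking at 200 rpm in sealed plates. Survival and reproduction were judged under a dissection microscope as an ordinal rating of living worms per well. Ratings went from 0 (0–10 worms) to 4 (overgrown, starved) and were averaged over two biological replicates.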
For `COc1ccccc1-c1noc(-c2ccccc2)n1`, the “survival and reproduction score” value was 4.

Turning to `Cn1c(SCc2nc(-c3cccs3)no2)nnc1-c1ccco1`, the “survival and reproduction score” value is 4.

`COc1ccc(-c2noc(COc3ccc(Cl)cc3Cl)n2)cc1`: the “survival and reproduction score” value was 4.

As for `CCOc1ccccc1-c1nc(-c2ccc(NC(=O)Cc3ccccc3OC)cc2)no1`, the “survival and reproduction score” value is 4.

As for `O=C(c1ccccc1-c1nc(-c2ccc(F)cc2)no1)N1CCCC1`, the “survival and reproduction score” value was 4.

For the compound `CCn1c(SCc2nnc(-c3ccccc3)o2)nnc1-c1ccco1`, the “survival and reproduction score” value was 4.

As to `Cc1cc(OCc2nc(-c3ccc(NC(=O)c4ccc5c(c4)OCO5)cc3)no2)ccc1Cl`, the “survival and reproduction score” value was 4.

On to `Cc1cc(OCc2nc(-c3cccnc3)no2)cc(C)c1Br`, for which the “survival and reproduction score” value was 4.

As for `COc1cccc(-c2noc(CSc3ccc(Cl)cc3)n2)c1`, the “survival and reproduction score” value was 4.

Consider `CCn1c(SCc2ccc(OC)cc2)nnc1-c1ccco1`, for which the “survival and reproduction score” value is 4.

Regarding `Cc1ccc(-c2noc(-c3ccc4c(c3)OCCO4)n2)cc1`, the “survival and reproduction score” value was 4.

As to `Cc1cccc(-c2noc(COc3ccc(Cl)cc3C)n2)c1`, the “survival and reproduction score” value was 4.

With `CCc1ccc(OCc2nc(-c3ccc(C)cc3)no2)cc1`, the “survival and reproduction score” value is 2.

Consider `Cc1cc(Cl)ccc1OCc1nc(-c2ccc(F)cc2)no1`, for which the “survival and reproduction score” value is 4.

Consider `c1cncc(-c2noc(-c3cccc4ccccc34)n2)c1`, for which the “survival and reproduction score” value was 4.

Take `Ic1ccccc1-c1nc(-c2cccnc2)no1`: the “survival and reproduction score” value was 3.5.

In the case of `Cc1ccc(-c2nc(C3CCCCC3)no2)cc1`, the “survival and reproduction score” value is 0 (active).

Regarding `Cc1cc(OCc2nc(-c3ccccc3)no2)ccc1Cl`, the “survival and reproduction score” value was 4.

Take `Clc1ccc(-c2noc(COc3ccccc3Cl)n2)cc1`: the “survival and reproduction score” value was 4.

With `Cc1ccccc1CSc1nnc(-c2ccco2)n1C`, the “survival and reproduction score” value is 2.

For the compound `COc1cccc(-c2noc(-c3cc(C)ccc3C)n2)c1`, the “survival and reproduction score” value was 4.

In the case of `c1coc(-c2nc(-c3cccs3)no2)c1`, the “survival and reproduction score” value is 0 (active).

For the compound `Cc1ccc(-c2noc(C3CCCCC3)n2)cc1`, the “survival and reproduction score” value is 0 (active).

In the case of `Cc1ccc(-c2nc(-c3ccccc3Br)no2)cc1`, the “survival and reproduction score” value is 4.

As to `Cc1cccc(-c2nnc(SCC(=O)Nc3ccccc3F)o2)c1`, the “survival and reproduction score” value was 4.

On to `Cc1ccc(-c2nc(-c3ccc(Br)cc3)no2)cc1`, for which the “survival and reproduction score” value is 4.

Consider `O=C(NC1CCCCC1)c1ccccc1-c1nc(-c2ccc(F)cc2)no1`, for which the “survival and reproduction score” value is 4.

On to `CCOc1ccc(NC(=O)CSc2nnc(-c3ccccc3Cl)o2)cc1`, for which the “survival and reproduction score” value is 4.

With `Clc1ccc(-c2noc(-c3ccccc3Br)n2)cc1`, the “survival and reproduction score” value is 3.

Take `c1ccc(CSc2nnc(-c3cccnc3)o2)cc1`: the “survival and reproduction score” value is 4.

Consider `COc1ccc(-c2nnc(SCc3ccc(C#N)cc3)o2)cc1`, for which the “survival and reproduction score” value is 4.

As for `CC(C)(C)c1ccc(-c2nc(-c3ccncc3)no2)cc1`, the “survival and reproduction score” value is 0 (active).

For the compound `CCCc1nnc(SCc2nnc(-c3ccccc3)o2)o1`, the “survival and reproduction score” value was 4.

As to `O=C(CSc1nnc(-c2ccccc2)o1)Nc1ccc(Br)cc1F`, the “survival and reproduction score” value was 4.

For the compound `Cc1ccccc1OCc1nc(-c2cccc(C(F)(F)F)c2)no1`, the “survival and reproduction score” value is 4.

Regarding `c1ccc2c(-c3nc(-c4ccncc4)no3)cccc2c1`, the “survival and reproduction score” value is 4.

For the compound `Brc1ccc(CSc2nnc(-c3cccnc3)o2)cc1`, the “survival and reproduction score” value is 4.

`O=C(Nc1ccccc1-c1nc(-c2cccnc2)no1)c1cccs1`: the “survival and reproduction score” value was 4.

Source of the values: the supplement of paper PMC11219838.
